What was measured:
Assay in all cases: PBM binding z-score (relative to random genomic background probes); higher = stronger binding; sequences stand for … in GC…GCGATTGACAGCGTAGAATGAAGG
[1] = system: FXR:RXRa (NR concentration 270 nM, RXRa partner concentration 90 nM)
Summary of the method: (§1)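 Binding buffer was PBS pH 7.4 with 2% milk, 0.02% Triton X-100, 1 mM DTT, 0.2 mg/mL BSA and 0.4 mg/ml salmon testes DNA. In it, ligand-free nuclear receptor dimers were incubated 1 h on custom Agilent 4×180K protein-binding microarrays carrying double-stranded probes. Antibodies against each partner (one per run) detected binding, and z-scores were calculated against random background probes after regression normalization of scanned fluorescence.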

[2] = system: LXRa:RXRa (NR concentration 270 nM, RXRa partner concentration 90 nM)
Summary of the method: as §1

[3] = system: LXRa homodimer (NR concentration 270 nM)
Summary of the method: as §1

[4] = system: LXRb:RXRa (NR concentration 270 nM, RXRa partner concentration 90 nM)
Summary of the method: as §1

[5] = system: LXRb homodimer (NR concentration 270 nM)
Summary of the method: as §1

[6] = system: PPARa:RXRa (NR concentration 270 nM, RXRa partner concentration 90 nM)
Summary of the method: as §1

[7] = system: PPARg:RXRa (NR concentration 180 nM, RXRa partner concentration 90 nM)
Summary of the method: as §1

[8] = system: PPARg:RXRa 270nM:90nM, anti-RXR (NR concentration 270 nM, RXRa partner concentration 90 nM)
Summary of the method: as §1

[9] = system: PPARg:RXRa 30nM:10nM, anti-RXR (NR concentration 30 nM, RXRa partner concentration 10 nM)
Summary of the method: as §1

[10] = system: PPARg:RXRa 90nM:30nM, anti-RXR (NR concentration 90 nM, RXRa partner concentration 30 nM)
Summary of the method: as §1

[11] = system: PPARg:RXRa DBDmut IVT, anti-RXR (DBD mutation: RXRa K156A/R161A, NR concentration 270 nM, RXRa partner concentration 90 nM)
Summary of the method: as §1

[12] = system: PPARg:RXRa IVT, anti-PPARg (NR concentration 270 nM, RXRa partner concentration 90 nM)
Summary of the method: as §1

[13] = system: PPARg DBDmut:RXRa IVT, anti-PPARg (DBD mutation: PPARg1 K132A/R137A, NR concentration 270 nM, RXRa partner concentration 90 nM)
Summary of the method: as §1

[14] = system: PPARg DBDmut IVT, anti-PPARg (DBD mutation: PPARg1 K132A/R137A, NR concentration 270 nM)
Summary of the method: as §1

[15] = system: PPARg homodimer (NR concentration 180 nM)
Summary of the method: as §1

[16] = system: PXR:RXRa (NR concentration 270 nM, RXRa partner concentration 90 nM)
Summary of the method: as §1

[17] = system: PXR homodimer (NR concentration 270 nM)
Summary of the method: as §1

[18] = system: RARa:RXR (NR concentration 270 nM, RXRa partner concentration 90 nM)
Summary of the method: as §1

[19] = system: RARa homodimer (NR concentration 270 nM)
Summary of the method: as §1

[20] = system: RARb:RXRa (NR concentration 270 nM, RXRa partner concentration 90 nM)
Summary of the method: as §1

Sequence | PBM binding z-score [1] | PBM binding z-score [2] | PBM binding z-score [3] | PBM binding z-score [4] | PBM binding z-score [5] | PBM binding z-score [6] | PBM binding z-score [7] | PBM binding z-score [8] | PBM binding z-score [9] | PBM binding z-score [10] | PBM binding z-score [11] | PBM binding z-score [12] | PBM binding z-score [13] | PBM binding z-score [14] | PBM binding z-score [15] | PBM binding z-score [16] | PBM binding z-score [17] | PBM binding z-score [18] | PBM binding z-score [19] | PBM binding z-score [20]
TCATATAGGTAAAAGGCGAAAGTCGGTGTGGTAA | 0.336 | 0.537 | 0.094 | 0.746 | -0.359 | 2.66 | 4.65 | 6.15 | 6.72 | 7.04 | 3.92 | 3.21 | 0.28 | 0.103 | 0.768 | 0.309 | 0.159 | 0.628 | 0.926 | 0.164
GTACCAAGGTGAATGGGTCGTTGATGAGTAGGCG | 0.456 | 0.288 | -0.238 | 0.0453 | -0.983 | 1.71 | 1.26 | 1.19 | 0.195 | 0.732 | 1.52 | 2.44 | 0.0637 | -0.57 | 1.22 | 0.325 | 0.284 | 0.784 | 0.00879 | 1.64
GCATATAGGAAATACAAGGTGAAAGTCCGATTGT | -0.0334 | -0.148 | -0.095 | 0.0762 | -0.434 | 0.727 | 0.752 | 0.734 | -0.0341 | 0.81 | -0.0437 | 0.645 | -0.0022 | 0.353 | 0.365 | 0.166 | 0.0769 | 0.702 | 0.755 | 0.29
TCTTGTAGATCAATAGAGGTTAAGCAAGTGCGCT | 0.958 | 2.62 | 0.281 | 1.34 | -0.1 | 2.08 | 0.0342 | 1.71 | 2.75 | 2.4 | 1.66 | 1.19 | 0.792 | -0.371 | 0.43 | 3.72 | 0.269 | 1.89 | 0.018 | 0.837
TCTTGCAGATCAATAGAGGTTAAGAAAGTGCGCT | 0.606 | 3.34 | 0.219 | 2.04 | -0.44 | 1.9 | -0.17 | 1.1 | 1.84 | 1.35 | 0.862 | 0.37 | 0.336 | -0.0409 | -0.12 | 3.03 | 0.036 | 1.91 | -0.478 | 0.805
TAGACTAGGTCATGGGCCAGTATACCACGCGAAC | 3.63 | 2.6 | 0.103 | 1.81 | 0.438 | 4.41 | 7.24 | 6.34 | 4.78 | 6.07 | 5.98 | 6.8 | 1.6 | 0.962 | 1.38 | 1.04 | 0.462 | 2.1 | 0.407 | 3.49
TAGCCTAGGTCAGATCTGGCCAGTATACGCTATA | 1.53 | 1.13 | -0.379 | 0.773 | 0.0198 | 1.43 | 0.793 | 0.718 | -0.145 | 0.178 | 0.589 | 1.44 | -0.455 | -0.0508 | -0.0754 | 0.447 | -1.1 | 0.766 | -1.06 | 2.98
TTTTGTAGATCAAAGGTTAAGAAAGCCGAAGCCT | 1.35 | 2.03 | 0.327 | 2.09 | 0.386 | 5.08 | 9.51 | 8.59 | 8.23 | 9.36 | 1.61 | 3.98 | 0.975 | 1.12 | 1 | 2.05 | -0.0288 | 3.17 | 0.339 | 2.07
ATATGTAGGTGACATCCGGGTCATTCAGGCTATG | 2.96 | 2.62 | 0.319 | 2.21 | 0.147 | 5.01 | 6.79 | 5.7 | 2.91 | 5 | 7.69 | 8.07 | 4.09 | 3.49 | 3.11 | 3.52 | 2.13 | 3.62 | -0.0147 | 2.14
CAAACTAGGTCAAGAAGTCAAAGTCCGCTTCCCG | 3.65 | 2.9 | 0.599 | 1.94 | 0.337 | 4.89 | 7.74 | 6.67 | 4.66 | 6.22 | 7.86 | 8.35 | 2.53 | 3.42 | 2.98 | 1.49 | 0.206 | 2.77 | 0.734 | 4.05
CTCGAAAGGTCGTGCTCAGGGGAGTATACCAAAC | 4.81 | 3.33 | 0.243 | 3.32 | 0.229 | 4.69 | 2.3 | 3.33 | 0.905 | 2.16 | 0.876 | 1.67 | 0.228 | 0.455 | 1.54 | 2.79 | 0.224 | 3.43 | -0.0621 | 3.88
ACTATTATTTGAGACGAGGGCAACCGATAGGTTG | 0.64 | 0.912 | 1.29 | 0.748 | 1.1 | 0.639 | 0.833 | 0.648 | 0.477 | 0.429 | 0.883 | 0.779 | 1.61 | 1.74 | 1.86 | 0.944 | 1.91 | 1.04 | 3.89 | 1.35
TCTTGTAGATCAACAGGAGGTTAAGATAGATCGA | 0.606 | 1.82 | 0.251 | 0.87 | -0.281 | 1.34 | 0.413 | 1.07 | 2.4 | 1.53 | 1.53 | 1.03 | 0.933 | 1.02 | 0.31 | 0.729 | -0.114 | 1.05 | 0.362 | 0.506
CCTTACGGGTCACTCCAGGTTATACCATCGGAGT | 4.89 | 7.62 | 2.1 | 5.35 | 0.431 | 4.44 | 3.61 | 3.66 | 1.11 | 2.42 | 2.28 | 3.61 | 0.661 | -0.4 | 1.69 | 5 | 0.455 | 3.74 | 0.133 | 3.68
CAAACTAGGTGAAGGTCAAAGTCGGTTTGTGCCA | 4.11 | 4.11 | 2.31 | 3.48 | 0.412 | 5.38 | 7.65 | 6.92 | 5.05 | 6.44 | 8.04 | 8.04 | 2.16 | 0.309 | 2.76 | 3.95 | 0.968 | 4.27 | 0.0969 | 3.87
GCTGCAAGGTCAGGTTGGTCAGCTAACGGGTACG | 4.43 | 2.88 | 0.0795 | 2.36 | 0.0855 | 3.65 | 1.36 | 2.37 | 0.236 | 1.42 | 1.24 | 1.7 | -0.124 | -0.859 | 1.91 | 2.44 | -0.0524 | 3.02 | 0.176 | 4.4
AACTCTAGGTAACAAGTTCAGTGAAAGAGAGGAC | 0.335 | 0.477 | 0.364 | 0.379 | -0.166 | 1.58 | 1.32 | 1.72 | 0.492 | 1.31 | 3.33 | 2.65 | 0.517 | 0.445 | 0.677 | 1.37 | 1.37 | 0.703 | 0.522 | 1.4
CCTACTGGGCCATAAAGGTCATTGATGCCGATAA | 3.55 | 4.42 | 3.57 | 4.21 | 0.574 | 4.79 | 4.32 | 4.68 | 2.1 | 4.45 | 3.2 | 4.78 | -0.0892 | 0.0735 | 1.94 | 4.87 | 2.7 | 4.9 | 0.376 | 3.89
